According to the supplement of paper PMC11732987, “Enantioselective OTUD7B fragment discovery through chemoproteomics screening and high-throughput optimisation” (Communications Chemistry, 2025):

Legend:
Assay in all cases: log2 ratio of Biotin-Ahx-Ub-VS probe labelling (fragment/DMSO); higher = less target engagement (more negative = stronger competition), active = hit call of the paper (q ≤ 0.05, log2 ratio ≤ -1)
Details in all cases: compound concentration: 200 uM; treatment time: 3 h
[1] = target: USP34 (UniProt Q70CQ2)
In short: (§1)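 Each value is an average log2 ratio of fragment to vehicle, tested by unpaired t-test. The underlying Spectronaut label-free quantities were global-median-normalised, and only proteins with ≥2 unique peptides were included. Triplicate HEK293T lysate samples (495 µg) were exposed to fragment at 200 µM or vehicle for 3 h, then to Biotin-Ahx-Ub-VS at 0.5 µM final for 1 h, before NeutrAvidin enrichment of labelled DUBs, LysC and trypsin digestion, and diaPASEF LC-MS/MS.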

[2] = target: T1, USP36 (UniProt Q9P275)
T1 sequence (whole entry): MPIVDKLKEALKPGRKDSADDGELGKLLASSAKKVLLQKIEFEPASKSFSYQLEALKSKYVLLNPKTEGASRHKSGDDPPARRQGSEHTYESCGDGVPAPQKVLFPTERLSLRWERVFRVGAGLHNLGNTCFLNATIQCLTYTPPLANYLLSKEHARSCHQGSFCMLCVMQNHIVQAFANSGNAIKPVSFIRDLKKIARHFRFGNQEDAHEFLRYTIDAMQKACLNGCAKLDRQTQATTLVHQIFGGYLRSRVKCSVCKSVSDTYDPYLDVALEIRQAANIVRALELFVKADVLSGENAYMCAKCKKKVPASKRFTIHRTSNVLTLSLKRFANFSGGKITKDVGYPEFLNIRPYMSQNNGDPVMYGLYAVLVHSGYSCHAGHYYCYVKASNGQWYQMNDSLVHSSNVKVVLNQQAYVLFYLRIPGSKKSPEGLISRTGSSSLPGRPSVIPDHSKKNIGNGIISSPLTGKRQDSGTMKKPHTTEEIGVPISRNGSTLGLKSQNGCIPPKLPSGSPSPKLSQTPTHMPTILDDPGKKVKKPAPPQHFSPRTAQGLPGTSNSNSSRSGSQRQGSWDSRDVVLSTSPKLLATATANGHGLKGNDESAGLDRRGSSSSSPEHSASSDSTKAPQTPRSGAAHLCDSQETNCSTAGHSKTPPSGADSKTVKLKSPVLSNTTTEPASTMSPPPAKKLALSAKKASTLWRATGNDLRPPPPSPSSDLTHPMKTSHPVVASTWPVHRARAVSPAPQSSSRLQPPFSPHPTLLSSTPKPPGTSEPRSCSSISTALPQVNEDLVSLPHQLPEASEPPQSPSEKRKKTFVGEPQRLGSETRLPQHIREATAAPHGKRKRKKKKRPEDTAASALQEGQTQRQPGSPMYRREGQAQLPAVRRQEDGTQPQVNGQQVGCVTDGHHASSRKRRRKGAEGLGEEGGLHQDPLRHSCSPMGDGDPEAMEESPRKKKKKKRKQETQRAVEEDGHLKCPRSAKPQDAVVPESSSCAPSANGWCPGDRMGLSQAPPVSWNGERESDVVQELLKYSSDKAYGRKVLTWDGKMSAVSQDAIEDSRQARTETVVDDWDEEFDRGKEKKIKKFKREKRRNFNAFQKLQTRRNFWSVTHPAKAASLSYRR
In short: as §1

[3] = target: T2, USP38 (UniProt Q8NB14)
T2 sequence (whole entry): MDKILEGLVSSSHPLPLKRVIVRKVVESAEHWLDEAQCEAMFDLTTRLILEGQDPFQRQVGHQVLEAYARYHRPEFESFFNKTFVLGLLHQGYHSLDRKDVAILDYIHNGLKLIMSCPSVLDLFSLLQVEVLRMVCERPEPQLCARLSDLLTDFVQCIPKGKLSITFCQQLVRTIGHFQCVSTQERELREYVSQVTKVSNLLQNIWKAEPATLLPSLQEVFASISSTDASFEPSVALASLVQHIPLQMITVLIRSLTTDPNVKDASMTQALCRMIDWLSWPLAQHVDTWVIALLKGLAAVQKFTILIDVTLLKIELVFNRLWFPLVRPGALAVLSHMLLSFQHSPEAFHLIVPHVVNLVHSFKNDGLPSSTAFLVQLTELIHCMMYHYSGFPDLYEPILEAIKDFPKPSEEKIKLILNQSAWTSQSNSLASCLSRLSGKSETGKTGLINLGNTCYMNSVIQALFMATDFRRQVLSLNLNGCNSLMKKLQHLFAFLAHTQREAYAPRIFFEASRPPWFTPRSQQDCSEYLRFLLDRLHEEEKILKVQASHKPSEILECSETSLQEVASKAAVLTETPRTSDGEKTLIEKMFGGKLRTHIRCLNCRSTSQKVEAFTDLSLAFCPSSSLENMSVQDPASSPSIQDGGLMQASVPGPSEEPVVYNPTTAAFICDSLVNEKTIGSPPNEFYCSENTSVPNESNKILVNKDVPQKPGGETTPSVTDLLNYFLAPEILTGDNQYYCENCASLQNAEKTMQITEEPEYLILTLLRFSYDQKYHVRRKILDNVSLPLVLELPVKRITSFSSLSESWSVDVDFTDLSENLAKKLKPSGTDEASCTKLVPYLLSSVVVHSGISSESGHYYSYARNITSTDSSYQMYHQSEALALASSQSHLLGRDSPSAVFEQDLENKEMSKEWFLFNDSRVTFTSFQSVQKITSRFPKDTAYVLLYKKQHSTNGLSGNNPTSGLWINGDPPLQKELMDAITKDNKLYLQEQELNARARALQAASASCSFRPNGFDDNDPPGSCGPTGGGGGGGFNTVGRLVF
In short: as §1

[4] = target: T3, USP39 (UniProt Q53GS9)
T3 sequence (whole entry): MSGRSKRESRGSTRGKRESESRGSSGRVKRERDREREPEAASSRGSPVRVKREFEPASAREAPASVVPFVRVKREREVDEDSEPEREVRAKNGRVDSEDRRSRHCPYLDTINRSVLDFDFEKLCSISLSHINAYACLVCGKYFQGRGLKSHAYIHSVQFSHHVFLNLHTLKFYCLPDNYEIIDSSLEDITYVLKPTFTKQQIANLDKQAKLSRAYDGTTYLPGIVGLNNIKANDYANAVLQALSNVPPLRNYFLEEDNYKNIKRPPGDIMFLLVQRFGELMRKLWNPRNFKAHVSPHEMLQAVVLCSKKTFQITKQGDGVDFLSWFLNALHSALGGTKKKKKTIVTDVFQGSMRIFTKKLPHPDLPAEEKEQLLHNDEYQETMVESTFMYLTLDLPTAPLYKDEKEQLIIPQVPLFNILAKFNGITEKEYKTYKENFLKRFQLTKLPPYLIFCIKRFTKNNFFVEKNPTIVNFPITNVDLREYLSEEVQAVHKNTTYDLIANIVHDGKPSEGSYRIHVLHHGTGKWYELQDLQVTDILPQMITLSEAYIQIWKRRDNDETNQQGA
In short: as §1

[5] = target: T4, USP4 (UniProt Q13107)
T4 sequence (whole entry): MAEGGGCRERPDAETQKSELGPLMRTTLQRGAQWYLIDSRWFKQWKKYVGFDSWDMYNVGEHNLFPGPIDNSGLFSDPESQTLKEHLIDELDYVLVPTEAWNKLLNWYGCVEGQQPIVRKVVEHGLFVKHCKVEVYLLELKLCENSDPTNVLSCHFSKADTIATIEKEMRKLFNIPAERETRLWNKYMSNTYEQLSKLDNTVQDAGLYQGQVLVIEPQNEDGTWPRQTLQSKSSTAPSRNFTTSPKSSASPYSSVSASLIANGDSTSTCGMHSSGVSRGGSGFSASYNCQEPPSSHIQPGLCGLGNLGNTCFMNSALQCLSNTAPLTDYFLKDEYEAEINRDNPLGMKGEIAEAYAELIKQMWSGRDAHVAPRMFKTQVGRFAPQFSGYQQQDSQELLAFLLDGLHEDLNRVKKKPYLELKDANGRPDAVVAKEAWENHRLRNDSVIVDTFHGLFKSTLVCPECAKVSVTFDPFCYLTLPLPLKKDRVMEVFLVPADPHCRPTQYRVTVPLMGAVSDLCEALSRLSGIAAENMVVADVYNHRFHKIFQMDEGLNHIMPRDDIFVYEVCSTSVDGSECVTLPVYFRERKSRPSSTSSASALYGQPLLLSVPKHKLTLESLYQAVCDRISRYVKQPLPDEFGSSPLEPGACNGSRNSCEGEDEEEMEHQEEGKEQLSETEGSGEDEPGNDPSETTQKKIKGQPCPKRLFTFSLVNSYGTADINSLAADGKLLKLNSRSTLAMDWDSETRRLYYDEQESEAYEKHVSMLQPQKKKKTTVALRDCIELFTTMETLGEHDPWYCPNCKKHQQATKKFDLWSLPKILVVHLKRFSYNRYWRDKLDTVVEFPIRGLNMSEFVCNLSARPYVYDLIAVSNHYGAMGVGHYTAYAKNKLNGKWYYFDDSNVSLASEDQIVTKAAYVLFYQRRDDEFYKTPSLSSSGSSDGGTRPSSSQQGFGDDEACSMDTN
In short: as §1

Measured: log2 ratio of Biotin-Ahx-Ub-VS probe labelling

Chain of USP34 (Q70CQ2 whole entry, the tested form may be a part): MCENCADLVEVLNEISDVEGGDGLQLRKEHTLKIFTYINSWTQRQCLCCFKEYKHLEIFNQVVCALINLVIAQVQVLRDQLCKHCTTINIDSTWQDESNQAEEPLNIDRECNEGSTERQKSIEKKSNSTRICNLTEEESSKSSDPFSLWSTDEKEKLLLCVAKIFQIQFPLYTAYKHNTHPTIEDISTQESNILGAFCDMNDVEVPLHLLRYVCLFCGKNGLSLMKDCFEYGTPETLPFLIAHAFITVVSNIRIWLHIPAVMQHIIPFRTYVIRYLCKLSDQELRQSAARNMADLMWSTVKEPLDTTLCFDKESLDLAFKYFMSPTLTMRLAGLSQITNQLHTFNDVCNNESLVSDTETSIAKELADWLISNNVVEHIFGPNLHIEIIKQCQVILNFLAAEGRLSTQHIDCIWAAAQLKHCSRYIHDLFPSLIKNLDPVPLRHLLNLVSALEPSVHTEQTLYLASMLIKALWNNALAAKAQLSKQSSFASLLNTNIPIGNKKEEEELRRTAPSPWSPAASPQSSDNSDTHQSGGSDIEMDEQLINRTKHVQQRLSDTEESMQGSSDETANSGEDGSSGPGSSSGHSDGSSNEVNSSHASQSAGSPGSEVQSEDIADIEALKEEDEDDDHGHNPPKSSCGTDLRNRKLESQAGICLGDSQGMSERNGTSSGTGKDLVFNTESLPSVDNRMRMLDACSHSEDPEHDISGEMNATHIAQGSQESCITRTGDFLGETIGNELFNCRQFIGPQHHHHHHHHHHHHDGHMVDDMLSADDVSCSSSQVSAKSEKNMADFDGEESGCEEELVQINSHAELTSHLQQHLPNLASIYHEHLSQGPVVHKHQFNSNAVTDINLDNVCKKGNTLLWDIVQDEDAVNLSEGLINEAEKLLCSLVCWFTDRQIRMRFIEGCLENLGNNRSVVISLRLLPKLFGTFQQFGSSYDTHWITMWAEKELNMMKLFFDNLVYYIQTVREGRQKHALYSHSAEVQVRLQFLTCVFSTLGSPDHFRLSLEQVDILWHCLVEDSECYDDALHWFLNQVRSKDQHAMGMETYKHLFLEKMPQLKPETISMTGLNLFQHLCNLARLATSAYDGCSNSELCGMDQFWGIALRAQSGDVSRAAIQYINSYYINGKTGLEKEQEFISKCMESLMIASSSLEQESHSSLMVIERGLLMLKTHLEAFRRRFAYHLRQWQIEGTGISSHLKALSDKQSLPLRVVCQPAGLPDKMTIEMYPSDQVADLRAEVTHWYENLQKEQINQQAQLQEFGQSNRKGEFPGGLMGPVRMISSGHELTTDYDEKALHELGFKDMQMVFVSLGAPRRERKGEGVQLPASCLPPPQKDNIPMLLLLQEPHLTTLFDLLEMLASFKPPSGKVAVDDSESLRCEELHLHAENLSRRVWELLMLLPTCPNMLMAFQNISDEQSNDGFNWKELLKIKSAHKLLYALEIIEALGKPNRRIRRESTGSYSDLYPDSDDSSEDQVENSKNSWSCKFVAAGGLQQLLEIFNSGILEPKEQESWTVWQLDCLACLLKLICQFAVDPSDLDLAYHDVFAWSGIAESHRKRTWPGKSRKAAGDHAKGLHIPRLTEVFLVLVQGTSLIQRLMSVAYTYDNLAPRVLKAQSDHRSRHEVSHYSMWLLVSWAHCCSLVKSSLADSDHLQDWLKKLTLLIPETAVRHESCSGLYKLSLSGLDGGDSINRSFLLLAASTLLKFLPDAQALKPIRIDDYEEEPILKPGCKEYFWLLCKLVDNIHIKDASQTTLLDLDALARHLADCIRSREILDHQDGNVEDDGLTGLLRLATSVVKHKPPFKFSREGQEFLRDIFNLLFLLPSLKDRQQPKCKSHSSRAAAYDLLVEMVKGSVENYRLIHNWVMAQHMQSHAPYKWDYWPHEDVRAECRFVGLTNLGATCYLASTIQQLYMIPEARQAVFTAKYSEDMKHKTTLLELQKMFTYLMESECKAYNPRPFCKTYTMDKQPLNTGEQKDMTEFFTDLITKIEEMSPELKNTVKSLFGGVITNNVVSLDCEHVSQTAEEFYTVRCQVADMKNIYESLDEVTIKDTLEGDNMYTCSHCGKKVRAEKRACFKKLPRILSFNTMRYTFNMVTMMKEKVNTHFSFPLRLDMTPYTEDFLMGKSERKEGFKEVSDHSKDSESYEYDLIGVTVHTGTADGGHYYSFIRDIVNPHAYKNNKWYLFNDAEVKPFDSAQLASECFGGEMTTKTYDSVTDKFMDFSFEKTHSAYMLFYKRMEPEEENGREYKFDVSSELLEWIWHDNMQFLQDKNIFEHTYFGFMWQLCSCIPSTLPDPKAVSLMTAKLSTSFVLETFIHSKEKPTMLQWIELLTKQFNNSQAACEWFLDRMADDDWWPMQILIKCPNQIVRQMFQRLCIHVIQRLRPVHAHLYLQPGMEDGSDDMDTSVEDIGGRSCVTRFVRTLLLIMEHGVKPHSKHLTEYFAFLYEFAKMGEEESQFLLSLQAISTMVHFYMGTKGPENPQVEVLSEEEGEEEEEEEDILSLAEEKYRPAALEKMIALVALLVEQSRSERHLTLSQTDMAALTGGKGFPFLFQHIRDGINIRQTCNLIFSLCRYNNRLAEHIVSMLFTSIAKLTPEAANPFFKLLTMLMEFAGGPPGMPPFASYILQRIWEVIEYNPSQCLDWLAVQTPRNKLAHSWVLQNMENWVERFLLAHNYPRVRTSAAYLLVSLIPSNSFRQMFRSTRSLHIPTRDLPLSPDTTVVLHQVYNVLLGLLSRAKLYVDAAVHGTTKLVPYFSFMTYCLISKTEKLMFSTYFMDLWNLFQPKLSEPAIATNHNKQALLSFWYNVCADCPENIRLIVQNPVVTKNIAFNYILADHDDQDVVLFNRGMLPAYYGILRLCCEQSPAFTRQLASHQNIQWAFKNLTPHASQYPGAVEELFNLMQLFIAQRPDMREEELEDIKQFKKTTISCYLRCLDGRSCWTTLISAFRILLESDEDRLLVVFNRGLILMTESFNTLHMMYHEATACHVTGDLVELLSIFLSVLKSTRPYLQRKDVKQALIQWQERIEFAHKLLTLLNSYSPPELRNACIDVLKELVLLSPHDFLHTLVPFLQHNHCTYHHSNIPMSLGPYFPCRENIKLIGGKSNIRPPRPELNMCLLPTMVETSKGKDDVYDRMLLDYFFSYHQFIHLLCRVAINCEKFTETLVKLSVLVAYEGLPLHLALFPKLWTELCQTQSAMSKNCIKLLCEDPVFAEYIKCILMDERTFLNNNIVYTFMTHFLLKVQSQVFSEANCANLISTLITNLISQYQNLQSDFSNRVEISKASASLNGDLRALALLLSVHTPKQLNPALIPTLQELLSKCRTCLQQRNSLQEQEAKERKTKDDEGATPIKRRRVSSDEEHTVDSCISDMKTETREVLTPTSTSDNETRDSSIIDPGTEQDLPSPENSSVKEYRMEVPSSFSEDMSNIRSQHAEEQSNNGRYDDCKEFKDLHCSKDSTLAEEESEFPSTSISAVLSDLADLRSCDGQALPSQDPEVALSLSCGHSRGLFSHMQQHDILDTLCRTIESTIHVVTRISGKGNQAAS

O=C(CCl)Nc1cc2c(cc1Cl)OCCCO2
inactive: [1] 0.0191 | [2] -0.11 | [3] 0.0869 | [4] 0.0922 | [5] 0.154
